Laboratory results published in PubChem BioAssay (NCI).
Values joined by “and” are separate entries in the source; they are usually repeats but may differ in a detail not shown here. Identical values can stand only once. The panel holds about 83,000 compounds, 20% with a hit somewhere; the sample as a whole holds those more often.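 How to read the values: 0–100, growth inhibition (40 = 60% inhibited); 0, no net growth; -100 to 0, cell death (-40 = 40% of starting cells died; -100 = all dead).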 Active and inactive are the calls of the source. The calls were made as follows: active = growth percent below 10; inactive = the rest.

System: MDA-MB-468 breast
Test: NCI-60 one-dose screen, 48 h (100 = growth as untreated, 0 = no growth, -100 = all killed)
Settings: 10 µM unless noted

| SMILES | growth |
| --- | --- |
| COc1ccc2nc(-c3c(-c4ccccc4)nc4ncccn34)[nH]c2c1 | 89.4% (inactive) |
| N=c1c2cc(-c3ccccc3)oc2ncn1/N=C/c1ccc(Br)cc1 | 68.3% (inactive) |
| COC(=O)[C@H](Cc1cn(C)cn1)NC(=O)[C@H](CC(=O)OCc1ccccc1)NC(=O)Nc1cc(C(F)(F)F)cc(C(F)(F)F)c1 | -74.2% [100 µM] (active) |
| Cc1ccc(NC(=O)CN2CCOCC2)cc1Cl | 99.1% (inactive) |
| COc1cc2nc(N3CCCC3)nc(Nc3ccccc3)c2cc1OC | -38.2% (active) |
| c1cc2[nH]ncc2cc1-c1nc2ccc3[nH]ncc3c2c2c1CCC2 | 3.92% (active) |
| CCN(CC)c1ccc(Nc2ccc(CC(=O)c3ccccc3)cc2)cc1 | 85.2% (inactive) |
| COc1ccc(-c2nc(-c3ccccn3)c(-c3ccccn3)n2CC(C)C)cc1OC1CCCC1 | -10.7% (active) |
| CCS(=O)(=O)Nc1cccc(Nc2c3cccc(C)c3nc3c(C)cccc23)c1OC | 37.7% (inactive) |
| CC(=O)/C(=C/c1cccc(Cl)c1)C(=O)c1ccccc1 | 99.2% (inactive) |
| CCCCCCCC/C=C\CCCCCCCCOc1ccccc1CC(=O)NCC[N+]1(C)CCOCC1 | 65.3% (inactive) |
| O=C(c1ccccc1)C(O)C(Br)(CBr)c1ccccc1 (stereo not given) | 50.7% (inactive) |
| O=C1CCC(=O)N1Cc1ccccc1 | 88.2% (inactive) |
| CCN1CCCC(N2c3ccccc3Sc3ccccc32)C1 (stereo not given) | 116% (inactive) |
| O=C1NC(=O)C2(CCc3ccccc32)N1 (stereo not given) | 106% (inactive) |
| COc1ccc(/C=N/OCC(O)CN2CCC(O)CC2)cc1OC1CCCC1 (stereo not given) | 117% (inactive) |
| O=C(CN1CCNCC1)N1CCOCC1 | 117% (inactive) |
| CCCCN1C(=O)CC(SC2CC(=O)N(CCCC)C2=O)C1=O (stereo not given) | 105% (inactive) |
| C#CCNC(=O)[C@]1(C)CCC[C@@]2(C)[C@H]1CC=C1C=C(C(C)C)CC[C@@H]12 | 101% (inactive) |
| O=C1CCCC=CC[C@H]2C=C(Cl)C(=O)C2=CC[C@H](CCCCC(F)(F)F)OC(=O)CCCC=CC[C@H]2C=C(Cl)C(=O)C2=CC[C@H](CCCCC(F)(F)F)OC(=O)CCCC=CC[C@H]2C=C(Cl)C(=O)C2=CC[C@H](CCCCC(F)(F)F)O1 | 59.9% [6.25 µM] (inactive) |

| SMILES | growth |
| --- | --- |
| O=C(CN1CCN(c2cc(=O)n(-c3ccccc3)c3ccccc23)CC1)Nc1nc(-c2ccc(Cl)cc2)cs1 | 9.61% (active) |
| O=C(Nc1ccccc1C(=O)N/N=C(\c1ccccc1)c1ccccn1)c1ccc(F)cc1 | 5.1% (active) |
| Cc1ccc(NCSc2ccc(Cl)cc2)cc1 | -0.979% (active) and 43.6% (inactive) |
| COc1cc(CNC(=O)CCCC/C=C/C(C)C)ccc1OCc1nnc(Nc2ccccc2F)o1 | 58.9% (inactive) |
| C(/C=C/c1ccccc1)=Nc1ccc(CCc2ccc(N=C/C=C/c3ccccc3)cc2)cc1 | 83.3% (inactive) |
| O=C1C(Cl)=C(Nc2ccccc2)C(=O)C(Cl)=C1Nc1ccccc1 | 102% (inactive) |
| CC1=C(C(=O)Nc2ccc(F)cc2)C(c2ccc(C)cc2)C2=C(CC(C)(C)CC2=O)N1 (stereo not given) | 84.7% (inactive) |
| CSc1nc2nc3c(c(-c4ccc(C)cc4)c2c(=O)[nH]1)CN(C)C/C3=C\c1ccc(C)cc1 | 74.7% (inactive) |
| CC(C)(C)CC(C)(C)NC(=O)Nc1ncccc1OCc1ccccc1 | 96% (inactive) |
| COc1ccc(/C=C(/C(=O)N2CCCC2)c2cc(OC)c(OC)c(OC)c2)cc1 | 11.6% (inactive) |
| CN(C)CC(O)c1ccc(/C=C/c2ccc(Cl)cc2)cc1 (stereo not given) | -84.4% (active) |
| O=C(/C=C/c1ccc(Cl)cc1)c1ccc(Nc2nc(NCCO)nc(Nc3ccc(Cl)cc3)n2)cc1 | 68.4% (inactive) |
| CCOC(=O)c1cc(/C=C/c2ccc(Cl)cc2Cl)on1 | 37.6% (inactive) |
| COC(=O)CCC(=O)C(=O)OC | 52.9% [10 mM] (inactive) |
| O=C(NNc1nc2cc(F)cc(F)c2n2cccc12)c1cccnn1 | -21% (active) |
| CNCc1cccc2c1OCCOCCOCCNS(=O)(=O)c1ccc(cc1)-c1cnc(N)c(n1)C(=O)N2 | 35.6% (inactive) |
| O=C(CSc1nnc(-c2cccs2)n1-c1ccccc1)Nc1ccccc1F | 67.1% (inactive) |
| CN1CCN(Cc2ccc(NC(=O)c3cncc(C#Cc4cncc5ncccc45)c3)cc2C(F)(F)F)CC1 | 43.5% (inactive) |
| COc1ccc(/C(C)=C(\c2ccc(Cl)cc2)c2ccc(OCCN3CCCCCC3)cc2)cc1 | 16.1% (inactive) |
| Cc1c(O)c(=O)n(-c2ccccc2)n1C | 105% (inactive) |
